The values that follow come from PubChem BioAssay.

A short description of test [1]: yeast TOR pathway RPL19A-GFP modulators, primary screen, cell-based, S. cerevisiae, multiplex flow cytometry (AID 1862; in the data active = percent of DMSO control GFP below about 86%;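 note: lower values mimic rapamycin by blocking the RPL19A rise seen in DMSO cells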). The note with it: S. cerevisiae RPL19A-GFP strain, flow cytometry fluorescence, 3 h; at 10 µM; stronger effect = lower value. For orientation: Flow cytometry measures light scatter and fluorescence of single cells or particles in a stream.
Test [2] in a line: modulators of MEP2-GFP levels in yeast, primary screen, S. cerevisiae, multiplex flow cytometry (AID 1867;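 active = GFP response, as percent of the DMSO control, above the screen-wide mean plus 3 SD, about 139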;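 note: median GFP channel fluorescence of barcode-gated MEP2-GFP cells measured by flow cytometry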). The conditions noted are these: S. cerevisiae MEP2-GFP strain, 3 h, at 10 µM, stronger effect = higher value, 100% means same as DMSO wells.
The nature of test [3]: modulators of CIT2-GFP expression in yeast, primary screen, S. cerevisiae, GFP fusion, multiplex flow cytometry (AID 1870).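 Note: barcoded CIT2-GFP strain pooled with four other GFP strains with rapamycin as positive control; median GFP fluorescence per well over plate mean of DMSO wells so 100% = DMSO.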 The conditions noted are these: 3 h, at 10 µM, stronger effect = higher value.
Test [4] can be described thus: modulators of LAP4-GFP expression in yeast, primary screen, S. cerevisiae, multiplex flow cytometry (AID 1873;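 active = GFP signal, as percent of the solvent control, above the screen mean plus 3 SD, about 149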). The note with it: 3 h, at 10 µM, stronger effect = higher value.
A short description of test [5]: modulators of AGP1-GFP expression in yeast TOR pathway, primary screen, cell-based, multiplex flow cytometry, S. cerevisiae (AID 1887;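 active = GFP signal above the screen-wide mean plus 3 SD, that is over about 124.5% of the solvent control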;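 note: AGP1-GFP fusion strain of S. cerevisiae within a five-strain barcoded multiplex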). The note with it: 3 h, at 10 µM, stronger effect = higher value.
A short description of test [6]: inhibitors of CD8+ T cell-vesicle binding, pilot screen, LFA-1/ICAM-1 modulator project, MLPCN validation set, flow cytometry (AID 2523;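 active = response below a set limit, under 55% cells CD8-positive and vesicle-bound, and CD8 cells' 90th-percentile brightness under 279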;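 for vesicle binding response: mean PE anti-B7-1 fluorescence of CD8+ cells relative to row control; 100% = QL9-loaded vesicles with DMSO vehicle in the same plate row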). The conditions noted are these: 2C mouse CD8+ T cells, at 7 µM, stronger effect = lower value; double positive events: measured here: CD8+/vesicle+ event percentage.
Test [7] has as its target Integrin beta-1 (Homo sapiens) + Integrin alpha-4 (Homo sapiens) (UniProt P13612+P05556). The test is described as follows: inhibition of HUTS-21 binding to VLA-4, pilot screen, VLA-4 allosteric modulator project, U937 cells, HUTS-21 mAb, flow cytometry, validation set (AID 2674;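 active = inhibition above 50%, about 3 SD of the validation set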;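 note: antibody binding induced by the VLA-4 ligand LDV present at three times its Kd; 0% = LDV ligand with antibody and no compound and 100% = antibody without LDV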). The note with it: HUTS-21 LIBS mAb binding, at 6.7 µM, stronger effect = higher value, binding induced by LDV ligand.

The nature of test [8]: superoxide lowering in aged yeast cells, pilot screen, validation compound set (AID 2706;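 active = superoxide response below 65% of plate, a cut near 3 SD across the whole screen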;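 note: yeast exposed to compound for one week at 30 degrees C before staining; 100% = mean of all compound wells on the same plate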). The conditions noted are these: S. cerevisiae aging, superoxide DHE fluorescence; at 10 µM; stronger effect = lower value.
The target of test [9] is Beta-adrenergic receptor kinase 1 (Homo sapiens) (UniProt P25098). The test can be described thus: GRK2 binders displacing RNA aptamer, biochemical, validation, human GRK2, bead flow cytometry (AID 488806;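 active = aptamer binding inhibition above 30%, about 3 SD of noise from non-fluorescent compounds; inactive = inhibition at or below 30%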). The conditions noted are these: bead-bound GRK2, FAM-aptamer displacement, at 10 µM, stronger effect = higher value.
Beta-adrenergic receptor kinase 1 (Homo sapiens), sequence (P25098 whole entry, looked up): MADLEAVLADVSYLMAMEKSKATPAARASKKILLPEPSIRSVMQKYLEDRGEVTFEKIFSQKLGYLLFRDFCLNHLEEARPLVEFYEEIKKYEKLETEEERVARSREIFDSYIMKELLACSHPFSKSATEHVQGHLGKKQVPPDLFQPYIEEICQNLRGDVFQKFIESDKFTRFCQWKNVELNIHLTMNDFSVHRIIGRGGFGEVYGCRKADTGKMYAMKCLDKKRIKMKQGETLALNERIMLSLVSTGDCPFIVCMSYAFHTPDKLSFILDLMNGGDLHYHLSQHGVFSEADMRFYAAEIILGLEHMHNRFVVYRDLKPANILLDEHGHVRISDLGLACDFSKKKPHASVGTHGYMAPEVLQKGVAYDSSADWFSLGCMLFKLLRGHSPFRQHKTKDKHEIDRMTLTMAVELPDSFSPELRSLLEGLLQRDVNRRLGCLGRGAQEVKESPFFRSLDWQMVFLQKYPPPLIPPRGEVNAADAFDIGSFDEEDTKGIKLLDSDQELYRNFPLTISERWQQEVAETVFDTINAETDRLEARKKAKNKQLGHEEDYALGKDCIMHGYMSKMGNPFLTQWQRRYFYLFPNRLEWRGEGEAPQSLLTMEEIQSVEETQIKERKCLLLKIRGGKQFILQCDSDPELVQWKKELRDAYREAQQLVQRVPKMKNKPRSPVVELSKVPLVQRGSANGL
In test [10] the target is Beta-2 adrenergic receptor (Homo sapiens) (UniProt P07550). The test can be described thus: beta2AR agonists driving receptor internalization, pilot screen, cell-based, FAP fluorogen, flow cytometry, validation set (AID 504459;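 active = percent response above 42, roughly 3 SD of non-fluorescent test compounds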;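 note: agonist-driven loss of surface beta2AR via internalization measured by FAP dye flow cytometry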). The note with it: Am2.2-beta2AR cells, FAP surface receptor flow cytometry; at 10 µM; stronger effect = higher value.
Beta-2 adrenergic receptor (Homo sapiens), sequence (P07550 whole entry, looked up): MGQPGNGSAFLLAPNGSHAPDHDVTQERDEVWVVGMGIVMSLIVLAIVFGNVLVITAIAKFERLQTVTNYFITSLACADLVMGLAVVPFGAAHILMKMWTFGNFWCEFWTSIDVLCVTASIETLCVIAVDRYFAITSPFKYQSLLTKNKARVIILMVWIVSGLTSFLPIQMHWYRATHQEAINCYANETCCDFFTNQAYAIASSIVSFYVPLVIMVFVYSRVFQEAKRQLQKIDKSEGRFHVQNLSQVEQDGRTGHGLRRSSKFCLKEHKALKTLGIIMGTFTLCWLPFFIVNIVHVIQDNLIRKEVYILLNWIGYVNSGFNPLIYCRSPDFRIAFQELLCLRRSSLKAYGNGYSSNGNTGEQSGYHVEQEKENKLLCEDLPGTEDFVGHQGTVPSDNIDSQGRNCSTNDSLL
For test [11], the target named is AP-2 complex subunit beta (Homo sapiens) (UniProt P63010). The test is described as follows: inhibitors of arrestin peptide binding to AP2, pilot screen, biochemical, validation set, GST-AP2 beads, flow cytometry (AID 504541;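 active = inhibition above 54%, about 3 SD of non-fluorescent compounds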;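 note: AP2 carries R879A mutation and is captured from E. coli lysate; bead-bound FITC arrestin peptide fluorescence measuring arrestin peptide binding to AP2; 0% = DMSO wells and 100% = excess unlabeled arrestin peptide control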). The note with it: FITC arrestin peptide, at 10 µM, stronger effect = higher value, AP2 beta2 appendage fragment, R879A mutant.
AP-2 complex subunit beta (Homo sapiens), sequence (P63010 whole entry, looked up, the tested form may be a part, one chain of several): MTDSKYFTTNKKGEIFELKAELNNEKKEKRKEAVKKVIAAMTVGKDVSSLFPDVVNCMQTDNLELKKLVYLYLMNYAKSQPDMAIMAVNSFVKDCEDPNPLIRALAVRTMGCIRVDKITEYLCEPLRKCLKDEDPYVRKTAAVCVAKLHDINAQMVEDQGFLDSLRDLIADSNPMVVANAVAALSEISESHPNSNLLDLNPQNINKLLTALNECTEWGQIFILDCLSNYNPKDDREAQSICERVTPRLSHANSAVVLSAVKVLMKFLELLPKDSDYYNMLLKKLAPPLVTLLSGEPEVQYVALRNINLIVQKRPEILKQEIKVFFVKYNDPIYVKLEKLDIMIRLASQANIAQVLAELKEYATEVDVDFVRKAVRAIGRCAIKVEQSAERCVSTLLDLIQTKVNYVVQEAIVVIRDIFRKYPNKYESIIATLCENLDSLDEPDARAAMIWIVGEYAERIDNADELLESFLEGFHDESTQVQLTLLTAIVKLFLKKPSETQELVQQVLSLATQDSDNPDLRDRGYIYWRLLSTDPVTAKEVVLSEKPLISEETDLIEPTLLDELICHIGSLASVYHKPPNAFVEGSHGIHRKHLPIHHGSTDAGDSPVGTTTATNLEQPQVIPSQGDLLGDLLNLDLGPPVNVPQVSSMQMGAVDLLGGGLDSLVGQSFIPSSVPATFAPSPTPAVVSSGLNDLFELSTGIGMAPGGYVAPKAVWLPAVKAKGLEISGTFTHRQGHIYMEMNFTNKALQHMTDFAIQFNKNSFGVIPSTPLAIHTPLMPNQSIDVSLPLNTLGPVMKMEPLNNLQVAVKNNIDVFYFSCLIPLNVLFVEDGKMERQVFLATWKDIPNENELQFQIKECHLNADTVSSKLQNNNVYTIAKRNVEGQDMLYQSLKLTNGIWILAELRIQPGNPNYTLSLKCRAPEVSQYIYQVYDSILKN
The nature of test [12]: yeast V-ATPase proton transport modulators, S. cerevisiae, pHLuorin, HTS validation (AID 504600; in the data active = response above about 15%;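 note: plate controls were DMSO for no effect and reference compound for full effect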). The note with it: S. cerevisiae pHLuorin cytosolic pH, at 10 µM, stronger effect = higher value.
Test [13] relates to anti-desmoglein-3 scFv antibody binding to human DSG3. The test can be described thus: inhibitors of anti-DSG3 scFv binding to DSG3, pilot screen, biochemical, validation compound set, bead-based, flow cytometry (AID 588368;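 active = binding below the plate cutoff, the plate median minus 3 SD, with a reading above zero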;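 note: signal is the median channel fluorescence of bead-bound GFP antibody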). The conditions noted are these: Protein G beads, DSG3-Fc, scFv-GFP binding, at 10 µM, stronger effect = lower value.
The nature of test [14]: inhibitors of fungal efflux pumps CDR1, CDR2, MDR1, pilot screen, validation compound set, multiplex, phenotypic (AID 588506;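 active = efflux inhibition above 0.42, the validation set average plus 4 SD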;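 note: Nile Red retained in cells so higher fluorescence means more efflux inhibition; 0 = negative control wells and 1 = enniatin B 25 µM full block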). The note with it: S. cerevisiae pump-expressing triplex, Nile Red efflux flow cytometry; at 10 µM; stronger effect = higher value; the pumps come from Candida albicans.
Test [15] has as its target ATP-binding cassette sub-family B member 6 (Homo sapiens) (UniProt Q9NP58). The test is described as follows: ABCB6 transporter inhibitors, pilot screen, K562-ABCB6 cells, flow cytometry, validation set (AID 588550;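 active = inhibition above the screen-wide mean plus 3 SD, about 51%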;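 note: 0% = DMSO wells and 100% = benzethonium chloride 70 µM positive control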). The note with it: K562-ABCB6 porphyrin accumulation, 1 h, at 10 µM, stronger effect = higher value.
Test [16] can be described thus: promoters of myeloid differentiation in arrested cells, primary screen, cell-based, GFP/MAC1 double positive, flow cytometry, validation set (AID 588685;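 active = differentiation response of at least 50%, scaled between solvent and reference control, from cells with both markers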;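 note: compound exposure lasts four days before antibody staining and flow analysis; 0% = DMSO wells and 100% = 5 µM fulvestrant positive control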). The conditions noted are these: ER-HoxA9 marrow cells, stronger effect = higher value, normalized: vehicle 0, fulvestrant 100.

Records with an inconclusive call do not appear. Active and inactive are the calls of the source.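 Rule for the calls, unless noted: active = percent response above a set limit, the screen-wide mean plus 3 SD (cut at about 130% in these data); inactive = the rest.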

ATP-binding cassette sub-family B member 6 (Homo sapiens), sequence (Q9NP58 whole entry, looked up): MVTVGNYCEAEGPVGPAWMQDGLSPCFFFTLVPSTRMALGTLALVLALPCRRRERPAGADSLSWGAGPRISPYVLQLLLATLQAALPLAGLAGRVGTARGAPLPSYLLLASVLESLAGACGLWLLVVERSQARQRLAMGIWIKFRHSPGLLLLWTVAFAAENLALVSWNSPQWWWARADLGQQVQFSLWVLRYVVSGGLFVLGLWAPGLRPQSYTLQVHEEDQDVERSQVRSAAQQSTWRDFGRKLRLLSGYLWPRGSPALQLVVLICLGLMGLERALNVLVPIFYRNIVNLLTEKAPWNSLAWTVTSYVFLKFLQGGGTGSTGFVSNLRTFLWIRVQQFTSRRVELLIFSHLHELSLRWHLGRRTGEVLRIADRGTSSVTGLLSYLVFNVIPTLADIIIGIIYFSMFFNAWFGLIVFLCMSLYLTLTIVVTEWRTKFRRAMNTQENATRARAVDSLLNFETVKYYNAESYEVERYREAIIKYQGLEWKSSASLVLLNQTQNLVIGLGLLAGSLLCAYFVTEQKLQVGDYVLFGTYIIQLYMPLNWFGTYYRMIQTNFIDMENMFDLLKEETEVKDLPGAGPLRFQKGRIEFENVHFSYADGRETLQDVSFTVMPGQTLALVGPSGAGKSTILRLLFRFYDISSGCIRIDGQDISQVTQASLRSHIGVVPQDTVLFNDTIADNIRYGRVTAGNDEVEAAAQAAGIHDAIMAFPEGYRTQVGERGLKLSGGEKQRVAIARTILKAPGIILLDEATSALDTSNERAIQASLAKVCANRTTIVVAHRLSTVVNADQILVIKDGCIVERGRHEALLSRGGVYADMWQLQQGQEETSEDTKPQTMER
Integrin beta-1 (Homo sapiens) + Integrin alpha-4 (Homo sapiens), sequence (P05556 whole entry, looked up): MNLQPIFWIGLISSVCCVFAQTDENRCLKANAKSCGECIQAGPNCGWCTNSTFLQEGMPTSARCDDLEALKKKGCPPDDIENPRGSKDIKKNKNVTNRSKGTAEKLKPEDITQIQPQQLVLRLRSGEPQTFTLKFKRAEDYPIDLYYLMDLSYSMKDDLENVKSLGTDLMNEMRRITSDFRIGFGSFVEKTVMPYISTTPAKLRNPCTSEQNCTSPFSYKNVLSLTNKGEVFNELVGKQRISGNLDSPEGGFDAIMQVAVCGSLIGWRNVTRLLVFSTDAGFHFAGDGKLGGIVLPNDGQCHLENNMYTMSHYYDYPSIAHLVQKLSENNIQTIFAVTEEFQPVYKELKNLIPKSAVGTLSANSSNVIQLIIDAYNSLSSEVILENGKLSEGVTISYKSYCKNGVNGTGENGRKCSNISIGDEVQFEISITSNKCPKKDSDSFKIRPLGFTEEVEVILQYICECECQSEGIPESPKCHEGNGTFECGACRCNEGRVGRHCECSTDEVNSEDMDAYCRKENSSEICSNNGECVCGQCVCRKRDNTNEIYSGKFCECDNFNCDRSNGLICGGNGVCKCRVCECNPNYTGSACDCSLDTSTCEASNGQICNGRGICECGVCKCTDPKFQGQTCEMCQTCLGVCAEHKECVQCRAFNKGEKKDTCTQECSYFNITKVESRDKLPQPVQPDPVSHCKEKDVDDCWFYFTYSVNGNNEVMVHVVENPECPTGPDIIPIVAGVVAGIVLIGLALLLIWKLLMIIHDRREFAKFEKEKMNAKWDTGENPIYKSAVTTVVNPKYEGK
Integrin beta-1 (Homo sapiens) + Integrin alpha-4 (Homo sapiens), sequence (P13612 whole entry, looked up): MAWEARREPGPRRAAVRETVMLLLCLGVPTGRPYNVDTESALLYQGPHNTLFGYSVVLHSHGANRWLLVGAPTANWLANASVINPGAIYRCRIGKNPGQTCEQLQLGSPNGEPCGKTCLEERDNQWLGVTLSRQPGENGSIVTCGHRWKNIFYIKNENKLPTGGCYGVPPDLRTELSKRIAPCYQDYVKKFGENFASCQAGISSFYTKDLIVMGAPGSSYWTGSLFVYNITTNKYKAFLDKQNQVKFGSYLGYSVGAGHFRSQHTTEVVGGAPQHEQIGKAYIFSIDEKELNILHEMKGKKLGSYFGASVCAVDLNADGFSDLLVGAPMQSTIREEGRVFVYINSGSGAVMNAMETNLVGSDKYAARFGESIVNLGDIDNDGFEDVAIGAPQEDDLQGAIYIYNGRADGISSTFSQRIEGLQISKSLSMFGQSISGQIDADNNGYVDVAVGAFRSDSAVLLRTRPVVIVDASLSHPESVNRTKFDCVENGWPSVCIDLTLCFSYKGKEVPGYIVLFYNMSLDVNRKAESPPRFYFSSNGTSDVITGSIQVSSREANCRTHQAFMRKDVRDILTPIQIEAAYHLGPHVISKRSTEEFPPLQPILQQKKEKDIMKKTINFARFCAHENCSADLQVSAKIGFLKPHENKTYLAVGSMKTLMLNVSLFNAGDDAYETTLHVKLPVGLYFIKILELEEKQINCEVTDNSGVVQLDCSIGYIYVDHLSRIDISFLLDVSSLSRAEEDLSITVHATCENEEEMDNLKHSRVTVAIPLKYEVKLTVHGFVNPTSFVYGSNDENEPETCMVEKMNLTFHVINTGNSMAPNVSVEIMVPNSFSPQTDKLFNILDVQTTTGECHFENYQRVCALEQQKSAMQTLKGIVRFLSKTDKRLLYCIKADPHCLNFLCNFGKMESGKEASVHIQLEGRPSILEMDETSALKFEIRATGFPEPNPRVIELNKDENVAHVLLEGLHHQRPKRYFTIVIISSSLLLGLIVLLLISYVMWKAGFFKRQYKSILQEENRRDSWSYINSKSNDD

Usually inhibition stands for the change of the read-out against control, counted positive when it falls. For the molecule `O=C(O)Cc1ccc(O)c(F)c1`, in test [1], the percent of DMSO control GFP was 91.5% (inactive). The values for the GFP response vs DMSO in test [2] and in test [4] were 135% (inactive) and 80.9% (inactive), respectively. In addition, the percent response of DMSO control in test [3] was 101% (inactive). Besides, the GFP response, % of DMSO in [5] was 91% (inactive). Besides, the double positive events in test [6] came to 61.7%. In addition, the vesicle binding response in test [6] is 175% (inactive). Besides, the values for the inhibition in test [7], in test [11] and in test [15] were -9.06% (inactive), 5.41% (inactive) and 10% (inactive), respectively. Also, in test [8], the superoxide response (% of plate) was 111% (inactive). In addition, the aptamer binding inhibition in test [9] is 4% (inactive). Further, the figures for the response in test [10] and in [12] were -7.58% (inactive) and 1.04% (inactive), respectively. The binding (% of control) in test [13] is 100% (inactive). In test [14], the efflux inhibition (fraction of control) is 0.19 (inactive). For the same molecule, in test [16], the differentiation response was -4.09% (inactive).

As to `CC(C)COC(=O)C1C(=O)CC(C)(O)C(C(=O)OCC(C)C)C1c1cccnc1` (stereo not given), the percent of DMSO control GFP in [1] was 90.4% (inactive). The GFP response vs DMSO in test [2] was 118% (inactive); in test [4] it was 74.3% (inactive). Moreover, the percent response of DMSO control in [3] was 102% (inactive). Also, the GFP response, % of DMSO in [5] is 88.4% (inactive). In addition, in test [6], the double positive events is 59.8%. Moreover, the vesicle binding response in test [6] is 203% (inactive). Further, the inhibition in test [7] was 8.4% (inactive); in [11], 2.38% (inactive); in test [15], 18% (inactive). For the same molecule, in [8], the superoxide response (% of plate) was 113% (inactive). Further, the aptamer binding inhibition in [9] is 2% (inactive). The response in test [10] is -11.2% (inactive); in test [12] it was 2.35% (inactive). For the same molecule, the binding (% of control) in test [13] was 102% (inactive). The efflux inhibition (fraction of control) in test [14] was -0.06 (inactive). In addition, the differentiation response in test [16] is -3.28% (inactive).

For `CC[C@H](C)C(=O)O[C@H]1C[C@@H](C)C=C2C=C[C@H](C)[C@H](CC[C@@H]3C[C@@H](O)CC(=O)O3)[C@H]21`, the percent of DMSO control GFP in [1] was 107% (inactive). Also, the GFP response vs DMSO in test [2] was 108% (inactive); in test [4] it was 97% (inactive). Moreover, the percent response of DMSO control in test [3] was 103% (inactive). Moreover, the GFP response, % of DMSO in [5] was 95.8% (inactive). The double positive events in test [6] was found to be 64.6%. Besides, the vesicle binding response in test [6] was 126% (inactive). Further, the inhibition in test [7] was -5.11% (inactive); in test [11], 49.7% (inactive); in test [15], 0% (inactive). The superoxide response (% of plate) in test [8] was 93.1% (inactive). Moreover, the aptamer binding inhibition in [9] is 2% (inactive). Besides, the response in test [10] was 1.87% (inactive); in test [12], -9.69% (inactive). Besides, in [13], the binding (% of control) is 109% (inactive). Besides, the efflux inhibition (fraction of control) in test [14] is 0.28 (inactive). Besides, the differentiation response in test [16] was -11.9% (inactive).

For the molecule `CNCCCC1c2ccccc2C=Cc2ccccc21`, in test [1], the percent of DMSO control GFP is 96.1% (inactive). In addition, the GFP response vs DMSO is 116% (inactive) in test [2] and 83.1% (inactive) in test [4]. The percent response of DMSO control in test [3] was 108% (inactive). For the same molecule, the GFP response, % of DMSO in test [5] is 97% (inactive). In addition, the double positive events in [6] worked out at 71.4%. In addition, the vesicle binding response in [6] is 307% (inactive). Also, the inhibition in test [7] is 8.4% (inactive); in test [11] it was -2.69% (inactive); in test [15] it was 9% (inactive). In [8], the superoxide response (% of plate) was 103% (inactive). For the same molecule, the aptamer binding inhibition in [9] is -3% (inactive). Moreover, the response in test [10] was 23.4% (inactive); in [12], 0.79% (inactive). Also, the binding (% of control) in test [13] is 101% (inactive). Moreover, the efflux inhibition (fraction of control) in test [14] was 0.16 (inactive). In [16], the differentiation response is -3.28% (inactive).

For `CCc1cc2c(C)cc(=O)oc2cc1OC(=O)C1CCCN1C(=O)OC(C)(C)C` (stereo not given), the percent of DMSO control GFP in test [1] was 103% (inactive). Also, the GFP response vs DMSO in test [2] was 95.2% (inactive); in test [4], 82% (inactive). Further, the percent response of DMSO control in test [3] was 110% (inactive). For the same molecule, the GFP response, % of DMSO in [5] is 96.3% (inactive). The same molecule returned a double positive events in [6] of 57.4%. For the same molecule, the vesicle binding response in test [6] was 247% (inactive). The results for the inhibition in test [7], in test [11] and in [15] were 0.94% (inactive), -11.6% (inactive) and 6% (inactive), respectively. The superoxide response (% of plate) in test [8] was 92.9% (inactive). The aptamer binding inhibition in test [9] was 2% (inactive). The response in [10] is 19.6% (inactive); in [12] it was 1.36% (inactive). Also, the binding (% of control) in test [13] was 103% (inactive). The efflux inhibition (fraction of control) in test [14] was -0.03 (inactive). In addition, the differentiation response in test [16] was -20% (inactive).
